Reference: the supplement of paper PMC6331611
± gives the standard deviation of the averaged measurements. Over roughly 1,600 compounds, “normalized growth (OD600, IQM-normalized) in LPM” has its median near 1; the lowest 2% begin near 0.014. Shown is part of a subset that was picked to be rich in the lowest values.

test system: Salmonella enterica serovar Typhimurium SL1344; assay: normalized growth (OD600, IQM-normalized) in LPM (fraction of plate interquartile mean); higher = more bacterial growth (less inhibition); conditions: LPM pH 5.8; 10 µM; 16 h

SMILES | normalized growth
O=C([O-])Cc1ccccc1.[Na+] | 1.14 ± 0.026
O=[N+]([O-])O[C@@H]1CO[C@H]2[C@@H]1OC[C@@H]2O | 1.11 ± 0.026
C[CH2][Hg][S]c1ccccc1C(=O)[O-].[Na+] | 0.00984 ± 0.0003
CC(Cc1ccc(O)cc1)NCC(O)c1cc(O)cc(O)c1 (stereo not given) | 1.087 ± 0.0059
Oc1cc(Cl)ccc1Oc1ccc(Cl)cc1Cl | 0.00811 ± 0.00016
Cc1ccc(O)cc1.Cc1cccc(O)c1.Cc1ccccc1O | 0.955 ± 0.19
CC(C)C[C@H]1C(=O)N2CCC[C@H]2[C@]2(O)O[C@](NC(=O)[C@@H]3C=C4c5cccc6[nH]c(Br)c(c56)C[C@H]4N(C)C3)(C(C)C)C(=O)N12 | 0.947 ± 0.03
Oc1ccc(Cl)cc1 | 0.971 ± 0.012
CCCCOC(=O)c1ccccc1C(=O)OCCCC | 1.363 ± 0.0046
C[N+]1(C)CCCC(OC(=O)C(O)(c2ccccc2)c2ccccc2)C1 (stereo not given) | 1.1 ± 0.011
CCOP(=S)(OCC)Oc1nc(Cl)c(Cl)cc1Cl | 1.33 ± 0.11
Oc1ccc(Cl)cc1Cc1cc(Cl)ccc1O | 0.895 ± 0.086
O=[N+]([O-])C(Br)(CO)CO | 0.786 ± 0.02
CC(C)(O)C(Cl)(Cl)Cl | 1 ± 0.032
CCn1cc(C(=O)O)c(=O)c2cc3c(cc21)OCO3 | 0.00952 ± 0.00073
CC(=O)[O][Hg][c]1ccccc1 | 0.0096 ± 0.00029
[O-][n+]1ccccc1[S-].[O-][n+]1ccccc1[S-].[Zn+2] | 0.00799 ± 0.00024
C[N+]12CCC(CC1)C(OC(=O)C(O)(c1ccccc1)c1ccccc1)C2 (stereo not given) | 1.05 ± 0.026
NC(=O)C[S+]([O-])C(c1ccccc1)c1ccccc1 (stereo not given) | 0.865 ± 0.082
CC(C)=CC1C(C(=O)OCc2cccc(Oc3ccccc3)c2)C1(C)C (stereo not given) | 0.894 ± 0.04
NP(N)(=O)NC(=O)c1ccc(F)cc1 | 1.06 ± 0.017
O=C1CCO1 | 0.959 ± 0.039
CC[C@H]1CN2CC[C@H]1C[C@@H]2[C@@H](O)c1ccnc2ccc(OC)cc12 | 0.912 ± 0.022
Oc1noc2c1CCNC2 | 0.948 ± 0.041
Oc1ccc2c3c1O[C@H]1[C@@H](O)CC[C@@]4(O)[C@@H](C2)N(CC2CCC2)CC[C@]314 | 0.92 ± 0.12
